# The list is not random: actives were taken first. Their share in the collection is about 3.1%.
# D3 antag: qHTS of D3 Dopamine Receptor Antagonist: qHTS. D(3) dopamine receptor (Homo sapiens), P35462. max response, negative = inhibition, %. D3R cells, DiscoveRx beta-arrestin luminescence, antagonist mode; stronger effect = lower value. 360,000 compounds, 2.5% hits; in the data active = max response below about -50%; inconclusive = no clear call, values can overlap the other calls
# Target sequence (P35462 whole entry, looked up): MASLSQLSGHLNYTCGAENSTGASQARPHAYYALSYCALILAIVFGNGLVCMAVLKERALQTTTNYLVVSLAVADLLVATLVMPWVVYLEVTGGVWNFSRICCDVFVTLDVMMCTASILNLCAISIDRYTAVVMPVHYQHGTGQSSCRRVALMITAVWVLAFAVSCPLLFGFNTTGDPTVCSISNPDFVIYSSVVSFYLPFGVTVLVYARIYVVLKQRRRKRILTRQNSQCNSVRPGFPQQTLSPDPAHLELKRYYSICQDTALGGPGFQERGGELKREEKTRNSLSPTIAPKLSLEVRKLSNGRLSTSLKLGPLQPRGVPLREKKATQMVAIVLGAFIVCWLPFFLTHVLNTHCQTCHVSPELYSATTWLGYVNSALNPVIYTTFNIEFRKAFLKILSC
#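 Cells expressing the human receptor were seeded at 1500 cells/well, incubated overnight at 37 degrees C in 5% CO2, then exposed to library compounds with dopamine controls for 90 minutes at 37 degrees C before luminescent detection.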
# uPA surface inh: qHTS for Inhibitors of Cell Surface uPA Generation | cell surface uPA generation assay, qHTS | Potency, µM (highest dose often 38.3 µM), actives largely listed as inhibitors | 330,000 compounds, 0.31% hits; active = well fitted inhibition curve with a large enough effect; inconclusive = small, poorly fitted or top-dose-only effect; inactive = no such curve, though single readings can be large or run the other way; tested in mouse RAW 264.7 cells; note: nearly all actives have a fitted effect of over 55% in size
# RGS4 inhibitor: Inhibitors of Regulator of G Protein Signaling (RGS) 4: qHTS; Regulator of G-protein signaling 4 (Homo sapiens), P49798; Transcreener GDP fluorescence polarization, RGS4-accelerated GTP hydrolysis; Potency, µM (highest dose often 114 µM), actives largely listed as inhibitors; 390,000 compounds, 0.039% hits; AID 504845, 2011; active = well fitted inhibition curve with a large enough effect; inconclusive = small, poorly fitted or top-dose-only effect; inactive = no such curve, though single readings can be large or run the other way; note: nearly all actives have a fitted effect of over 75% in size
# Target sequence (P49798 whole entry, looked up): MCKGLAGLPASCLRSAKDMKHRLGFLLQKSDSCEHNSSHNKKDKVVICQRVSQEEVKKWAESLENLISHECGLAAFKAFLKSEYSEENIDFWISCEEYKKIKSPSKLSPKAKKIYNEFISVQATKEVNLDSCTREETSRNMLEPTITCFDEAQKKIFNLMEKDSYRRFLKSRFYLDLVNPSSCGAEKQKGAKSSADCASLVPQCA
#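 MLSMR compounds (23 nl, pin-transferred) preincubated 10 min at room temperature with a 500nM (2x) first reagent, then RGS4 at 900nM (2x) plus Transcreener GDP mix added; fluorescence polarization (620/688 nm) read before and after 90 min at 30 °C.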
# D3 ag: qHTS of D3 Dopamine Receptor Agonist: qHTS; D3R DiscoveRx beta-arrestin cells, luminescence, 90 min; max activation, %; 410,000 compounds, 0.58% hits; in the data active = max activation above about 30%
#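 Agonist-mode cell screen: cells plated at 1500/well and incubated overnight at 37 °C, then exposed to library compounds for 90 min at 37 °C. Detection reagent was added for 30–60 min at room temperature, and luminescence was read.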
# A number is an active result; i = inactive; ? = inconclusive; nt = no result shown; ! = a repeat was not active.
SMILES,D3 antag,uPA surface inh,RGS4 inhibitor,D3 ag
O=C(CCCc1ccc(N(CCCl)CCCl)cc1)NCc1ccccc1,i,nt,nt,i
O=C(NCc1nc2ccccc2[nH]1)C1=C[C@@H](c2ccc(C(F)(F)F)cc2)C[C@@H](OCc2ccc(CO)cc2)O1,i,?,i,i
O=c1[nH]c2ccccc2n1C1CCN(C(c2cc3ccccc3o2)c2nnnn2-c2ccc3c(c2)OCCO3)CC1 (configuration not stated),i,nt,nt,43
O=C(NC(=S)Nc1cc([N+](=O)[O-])ccc1O)c1cccnc1,i,?,i,i
CN1C2CCC1CC(OC(=O)c1cc(Cl)cc(Cl)c1)C2 (configuration not stated),i,i,30µM!,i
C[C@H](NC(=O)c1[nH]cnc1C(=O)Nc1ccc(Cl)cc1)c1ccccc1,i,i,i,i
COc1ccccc1CN1CCCC(C(=O)c2ccccc2SC)C1 (configuration not stated),?,i,i,i
COc1cccc(OC)c1CN1CCCC(C(=O)c2cccc(Cl)c2)C1 (configuration not stated),-78,i,i,i
CCCCCCCCn1sccc1=O,-81,?,i,i
CO[C@H]1[C@@H](O)C[C@H](O[C@H]2[C@@H](O)C[C@H](O[C@H]3[C@@H](O)C[C@H](O[C@H]4CC[C@@]5(C)[C@H](CC[C@@H]6[C@@H]5C[C@@H](O)[C@]5(C)[C@@H](C7=CC(=O)OC7)CC[C@]65O)C4)O[C@@H]3C)O[C@@H]2C)O[C@@H]1C,nt,nt,nt,i
C=CCn1c(O)c(C(C)=NCCN2CCCCC2)c(=O)[nH]c1=O,-65,i,i,i
O=C1Nc2cc(Cl)c(Cl)cc2N2CCNC[C@H]12,nt,nt,i,nt
CC(=NCCN1CCCCC1)c1c(O)n(Cc2ccccc2)c(=O)[nH]c1=O,i,i,i,i
CS(=O)(=O)c1ccc(C(=O)C2C(=O)CCCC2=O)c([N+](=O)[O-])c1,nt,nt,nt,i
CCOc1ccc2nc(NC(=O)c3cccn(Cc4ccccc4)c3=O)sc2c1,nt,nt,i,i
CCOC(=O)CCCc1cc[c]([Sb](=[O])([OH])[OH])cc1,nt,nt,i,nt
NC1CCc2cc(O)c(O)cc2C1 (configuration not stated),i,i,i,141
O=c1[nH]c(=S)n(Cc2ccco2)c(O)c1C=NCc1cccs1,-70,i,?,i
COCC1CCCN(C(=O)c2cc(COc3ccc4ncccc4c3)on2)C1 (configuration not stated),i,?,i,i
CC(=NCCN1CCCCC1)c1c(O)[nH]c(=O)[nH]c1=O,-53,i,i,i
CC(=NCCCO)c1c(O)[nH]c(=O)[nH]c1=O,i,i,i,i
Cc1ccc(C=C2C(Cl)=C(Cl)C(Cl)=C2Cl)cc1,i,i,?,i
CCCN(CCC)C(=O)Cc1c(-c2ccc(Cl)cc2)nc2ccc(Cl)cn12,nt,nt,nt,i
O=C(c1ccccc1)C(CN1CCCC1)c1ccccc1 (configuration not stated),-56,i,?,i
CC(=O)OCC(=O)[C@H]1CC[C@H]2[C@@H]3CC[C@H]4C[C@H](O)CC[C@]4(C)[C@H]3C(=O)C[C@]12C,-85,i,i,i
SMILES,D3 antag,uPA surface inh,RGS4 inhibitor,D3 ag
CC(=O)c1ccc(-c2cccc(-c3nc4ccccn4c3NC3CCCCC3)c2)cc1,i,?,i,i
CC1=C/C(=C(/c2cc(C)c(O)c(Br)c2)c2ccccc2S(=O)(=O)O)C=C(Br)C1=O,-60,i,i,i
Clc1ccc(OCC#CCN2CCCCCC2)cc1,-91,i,i,i
N#CC1c2ccccc2C=CN1C(=O)c1ccc(N(CCCl)CCCl)cc1 (configuration not stated),-81,nt,nt,i
COc1ccccc1CN1CCCC(C(=O)c2ccccc2OC)C1 (configuration not stated),-59,i,i,i
COc1ccc(OC)c(CC(C)N)c1 (configuration not stated),nt,nt,nt,i
CN(C)CCSC1c2ccccc2CSc2ccccc21 (configuration not stated),-102,i,i,i
O=C(CCN1CC=C(c2ccccc2)CC1)NCc1ccccc1,-69,nt,nt,i
Cc1[nH]c2ccccc2c1C(=O)CN1CC=C(c2ccccc2)CC1,?,i,i,i
CS(=O)(=O)c1ccc2nc(NC(=O)c3ccccc3Br)sc2c1,-56,?,i,i
COc1ccc(F)cc1C(=O)C1CCCN(Cc2ccc(O)cc2)C1 (configuration not stated),-65,i,i,i
O=[N+]([O-])/N=C1\NCCN1Cc1ccc(Cl)nc1,nt,nt,nt,i
CCCCn1c(O)c(C(C)=NCCN2CCCCC2)c(=O)[nH]c1=O,-71,i,i,i
COc1cc2c(cc1OC)C1[C@H]3C(=CC[C@H]1OC2O)CCN3C (some centres not stated),-54,i,i,i
C[N+]1(CCF)[C@@H]2CC[C@H]1CC(OC(=O)C(O)(c1ccccc1)c1ccccc1)C2 (some centres not stated),nt,nt,nt,i
CO[C@H]1C=C2CCN(C)[C@H]2C2c3cc4c(cc3C(=O)O[C@@H]21)OCO4 (some centres not stated),i,i,i,i
CC(C)=CCN1CC[C@@]2(C)c3cc(O)ccc3C[C@@H]1C2C (some centres not stated),-58,i,i,i
C=CCn1c(O)c(/C(C)=N/N2CCCCC2)c(=O)[nH]c1=O,i,i,i,i
CC(=O)[C@H]1CC[C@H]2[C@@H]3CC[C@H]4C[C@H](O)CC[C@]4(C)[C@H]3C(=O)C[C@]12C,i,i,i,i
CCOc1ccc(CN2CCCC(C(=O)c3ccccc3OC)C2)cc1 (configuration not stated),-81,i,i,i
COc1ccc(/C=C2\SC(=O)N(CCn3cnnn3)C2=O)cc1,i,i,?,i
COc1ccc(C(=O)C2CCCN(CCc3ccccc3)C2)cc1OC (configuration not stated),-68,nt,nt,i
CCOc1ccccc1CN1CCCC(C(=O)c2cc(F)ccc2F)C1 (configuration not stated),-72,i,i,i
COC1CC2C=C(C)C=CC=CC(=O)NC(c3ccccc3)CC=CCCC(O)CC(=O)C2=C1O (configuration not stated),-85,nt,nt,i
COC(=O)[C@@H]1[C@H]2CC[C@@H](C[C@H]1OC(=O)c1ccccc1)N2C,nt,nt,nt,i
COc1cc(CC(C)N)c(OC)cc1Br (configuration not stated),nt,nt,nt,i
C=CCC1([C@H](C)CCC)C(=O)NC(=O)NC1=O,nt,nt,nt,i
C[C@]12CC[C@H](O)C[C@H]1CC[C@@H]1[C@@H]2CC[C@]2(C)[C@@H](c3ccc(=O)oc3)C[C@H]3O[C@]132,nt,nt,nt,i
COc1ccc(C(=O)C2CCCN(Cc3ccc(F)cc3F)C2)cc1F (configuration not stated),i,i,i,i
O=C(O)c1ccc2[nH]cc(CCCCN3CC=C(c4ccccc4)CC3)c2c1,nt,nt,nt,73

# Screening results: PubChem BioAssay, National Center for Advancing Translational Sciences (NCATS)
